Bioassay records (PubChem)
Hits are enriched below; roughly 2.8% of the tested compounds scored in any of these assays.
HepG2 viability: counter-screen for TGF-b inhibitors: cytotoxicity in HepG2 cells. Potency, µM (doses to about 46.1 µM), for inactives: at the highest dose activity change, negative = cytotoxicity, most hits filed as cytotoxic. AID 588856. hit rate 0.76% among 410,000. HepG2 CAGA-GFP viability, ATP luminescence, 18 h; note: potency is the fitted concentration of half-maximal effect
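HepG2 CAGA-GFP cells (1000/well, DMEM with 1% FBS) received compound, then TGF-beta at 500 pg/mL final, and were incubated 18 hours at 37 degrees C. Viability was read by CellTiter-Glo luminescence. Media-only wells were set as complete cell-killing and DMSO as no toxicity.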
Six1-Eya2 blk: blocks human Six1 binding to Eya2; AID 651725; Q15475+O00167; hit rate 0.56% among 360,000; activity change, % (concentration not given with the values); AlphaScreen GST-Six1/His-Eya2 binding, biochemical; active compounds read low; in the data active = activity change below about -65%; inconclusive = mostly about -30% to -63%; note: % is set by controls: 0 for no effect and ±100 for the full control effect
Target sequence (O00167 whole entry, looked up): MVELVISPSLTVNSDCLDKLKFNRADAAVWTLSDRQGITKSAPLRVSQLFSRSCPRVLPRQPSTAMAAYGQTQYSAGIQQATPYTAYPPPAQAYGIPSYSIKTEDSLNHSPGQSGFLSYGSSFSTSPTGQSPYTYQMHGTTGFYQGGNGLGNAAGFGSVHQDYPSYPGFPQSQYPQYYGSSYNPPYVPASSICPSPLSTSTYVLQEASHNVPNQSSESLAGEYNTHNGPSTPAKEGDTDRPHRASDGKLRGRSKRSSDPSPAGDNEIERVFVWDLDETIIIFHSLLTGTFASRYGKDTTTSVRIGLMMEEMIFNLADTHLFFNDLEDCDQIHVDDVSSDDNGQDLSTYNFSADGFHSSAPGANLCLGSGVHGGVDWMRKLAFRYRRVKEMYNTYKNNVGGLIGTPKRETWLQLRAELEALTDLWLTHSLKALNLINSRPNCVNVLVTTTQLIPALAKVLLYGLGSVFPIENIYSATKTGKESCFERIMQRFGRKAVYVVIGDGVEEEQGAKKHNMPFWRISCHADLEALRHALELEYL
Target sequence (Q15475 whole entry, looked up): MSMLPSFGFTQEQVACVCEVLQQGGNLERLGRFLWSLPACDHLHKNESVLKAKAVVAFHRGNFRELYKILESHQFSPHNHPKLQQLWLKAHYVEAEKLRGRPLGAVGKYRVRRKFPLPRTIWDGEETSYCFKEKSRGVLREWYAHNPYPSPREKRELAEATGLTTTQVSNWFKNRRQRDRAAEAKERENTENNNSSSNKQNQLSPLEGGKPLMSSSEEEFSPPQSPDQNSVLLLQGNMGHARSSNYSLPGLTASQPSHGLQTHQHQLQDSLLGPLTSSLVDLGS
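Compounds are tested against tagged Six1 and Eya2 proteins bridged by glutathione donor and nickel acceptor beads; after a one-hour incubation at 37 °C without light, AlphaScreen emission is recorded.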
TGFb inhibitor: inhibitors of TGF-b signaling | HepG2 CAGA-GFP TGF-b/SMAD3 reporter, GFP fluorescence, 18 h; TGF-beta stimulated, 500 pg/mL final | hit rate 1.2% among 410,000 | Potency, µM (titrated, usually from 46.1 µM), inactives show at the highest dose activity, negative = inhibition, most hits filed as inhibitors; note: potency is the fitted concentration of half-maximal effect; % is set by controls: 0 for no effect and ±100 for the full control effect; nearly all actives have a fitted effect of over 65% in size
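Inhibition was scored as loss of TGF-beta-induced (500 pg/mL final, 18 hours, 37 degrees C) GFP in HEPG2 cells carrying a CAGA-GFP reporter, in DMEM with 1% FBS. Well GFP was summed per cell; Activity was normalised to unstimulated and stimulated DMSO wells, then concentration-response fitting.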
CtBP-E1A blk: blocks the CtBP interaction with E1A | AlphaScreen GST-E1A/His-CtBP binding, 1536-well; active compounds read low | activity change, % (test concentration not listed) | hit rate 0.49% among 340,000 | AID 651724; in the data active = activity change below about -65%; inconclusive = mostly about -30% to -63%; note: % is set by controls: 0 for no effect and ±100 for the full control effect
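Protein mix (5X: 125 nM each GST-E1A, His-CtBP) was incubated with pinned compound 2 h at 37 deg C in dark, in 50 mM Tris pH 8.0 buffer with 300 mM NaCl. Glutathione donor and nickel acceptor beads followed; AlphaScreen signal read after 1 h.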
ATXN viability: cell viability loss in ATXN counter-screen; S2 cells (HEK-293 line with an ATXN2-luciferase reporter) viability, CellTiter-Fluor protease fluorescence, 24 h; Potency, µM (titrated, usually from 56.7 µM), usual class: cytotoxic; hit rate 0.49% among 400,000; AID 651635; note: potency is the fitted concentration of half-maximal effect; nearly all actives have a fitted effect of over 40% in size
ATXN2 expr inh: inhibitors of ATXN2 expression; HEK-293 ATXN2-luciferase reporter, luminescence, 24 h; Potency, µM (highest dose often 57 µM), for the others: at the top dose activity change, negative = inhibition, hits mostly inhibitors; hit rate 0.72% among 360,000; note: potency is the fitted concentration of half-maximal effect; % is set by controls: 0 for no effect and ±100 for the full control effect; nearly all actives have a fitted effect of over 55% in size
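ATXN2-luciferase reporter cells (luciferase flanked by upstream and downstream ATXN2 gene portions) were treated 24 h at 37 °C with compounds at up to 57 uM. SteadyGlo luminescence gave expression; GF-AFC fluorescence gave viability.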
* hit, by the source's call; [ ] = remark or other dose. Unless noted, calls come from the whole dose curve; as a rule, active = well fitted curve in the direction sought with a large enough effect; inconclusive = small, poorly fitted or top-dose-only effect, or another doubt; inactive = no such curve, though single readings can be large; an effect the other way counts as inactive or inconclusive.

Results for CCOc1ccc(Nc2nc(N)nc(CCl)n2)cc1 ?
HepG2 viability: -61%; Six1-Eya2 blk: -2; TGFb inhibitor: 11µM*; CtBP-E1A blk: -2; ATXN viability: inconclusive; ATXN2 expr inh: inconclusive

Results for COC(=O)c1ccc2nc(C3CCCCC3)c(CC(C)(C)C)n2c1 ?
HepG2 viability: 10µM*; Six1-Eya2 blk: -5; TGFb inhibitor: inconclusive; CtBP-E1A blk: 6; ATXN2 expr inh: inconclusive

What do the screens show for `N[C@H](C(=O)O)c1ccc(O)cc1`?
ATXN viability: inactive; ATXN2 expr inh: 1%[25.6 µM]

What do the screens show for `O=C(NCc1nnc2n1CCN(Cc1ccc(C(F)(F)F)cc1)CC2)c1ccccn1`?
ATXN viability: inactive

What do the screens show for `COc1ccc(C(=O)Nc2ccccc2C(=O)N/N=C/c2ccccn2)cc1OC`?
HepG2 viability: -18%; Six1-Eya2 blk: 0; TGFb inhibitor: inconclusive; CtBP-E1A blk: 0; ATXN viability: inactive; ATXN2 expr inh: 28µM*

Results for Cc1ccc(C(NC(=O)C2CCN(CCOc3ccc(Cl)cc3)CC2)c2ccccn2)cc1 (configuration not stated) ?
HepG2 viability: -67%; Six1-Eya2 blk: -14; TGFb inhibitor: inconclusive; CtBP-E1A blk: -7; ATXN viability: inconclusive; ATXN2 expr inh: 0%

What do the screens show for `COCCCN1C(=O)C(CC(=O)NC2CCCC2)CC(C(=O)N(C(C)C)C(C)C)=C1C` (configuration not stated)?
HepG2 viability: 4%; Six1-Eya2 blk: 6; TGFb inhibitor: 6%; CtBP-E1A blk: 2; ATXN viability: inactive; ATXN2 expr inh: -1%

How did COc1ccccc1CN1CCC(CNC(=O)c2cnn(-c3ccc(Cl)cc3)c2C2CCN(C(=O)OC(C)(C)C)CC2)CC1 do in these assays?
HepG2 viability: -108%; TGFb inhibitor: 10µM*

Results for c1coc(-c2ccccc2CN2CCOc3ccc(CN4CCOCC4)cc3C2)c1 ?
ATXN viability: inactive

How did O=C(NC1CCCCC1)c1ccc(CSc2nc3ccncc3n2Cc2ccccc2F)cc1 do in these assays?
HepG2 viability: -4%; TGFb inhibitor: inconclusive; ATXN viability: inconclusive; ATXN2 expr inh: -4%

How did COc1ccccc1-c1nnc(SCC(=O)NCc2c(C)c(Cl)cc(C(C)C)c2O)o1 do in these assays?
HepG2 viability: -101%; Six1-Eya2 blk: -1; TGFb inhibitor: 18µM*; CtBP-E1A blk: -1; ATXN viability: inconclusive; ATXN2 expr inh: inconclusive

How did Cc1cc(-c2ccc(N3CCOCC3)cc2)nc2ccccc12 do in these assays?
HepG2 viability: -13%; Six1-Eya2 blk: 19; TGFb inhibitor: 6%; CtBP-E1A blk: 23; ATXN viability: inactive; ATXN2 expr inh: 76%

What do the screens show for `Cc1ccc(C(=O)NN2C(=O)/C(=C/c3cccn3C)SC2=S)cc1`?
HepG2 viability: -52%; Six1-Eya2 blk: -69*; TGFb inhibitor: 8%; CtBP-E1A blk: inconclusive; ATXN viability: inactive; ATXN2 expr inh: 1%

What do the screens show for `C#CCOCCOCCOCCNc1nc(N2CCN(C(=O)CCCCCCCCCCNC(=O)[C@H](CO)n3cc(CCCSC)nn3)CC2)nc(N2CCN(C(=O)CCCCCCCCCCNC(=O)[C@H](CCCN=C(N)N)n3cc(C[C@@H](C)CC)nn3)CC2)n1`?
HepG2 viability: 10µM*; Six1-Eya2 blk: -11; TGFb inhibitor: inconclusive; CtBP-E1A blk: -19; ATXN viability: 11µM*; ATXN2 expr inh: 11µM*

Results for COc1ccc(-c2coc3c(C)c4oc(=O)c(CCC(=O)O)c(C)c4cc23)cc1 ?
HepG2 viability: -28%; Six1-Eya2 blk: -77*; TGFb inhibitor: 4%; CtBP-E1A blk: -72*; ATXN viability: inactive; ATXN2 expr inh: -2%

What do the screens show for `N#C/C(=C(/O)CN1CCCCC1)c1nc(-c2ccc(Cl)cc2)cs1`?
HepG2 viability: -7%; Six1-Eya2 blk: 0; TGFb inhibitor: -2%; CtBP-E1A blk: 10; ATXN viability: inactive; ATXN2 expr inh: 31%

How did CN1CCN(C2Cc3ccc(F)cc3Sc3cc(F)c(Cl)cc32)CC1 (configuration not stated) do in these assays?
HepG2 viability: 20µM*; Six1-Eya2 blk: -12; TGFb inhibitor: inconclusive; CtBP-E1A blk: -6; ATXN viability: inconclusive; ATXN2 expr inh: inconclusive

What do the screens show for `COC(=O)c1nnn(-c2cccc(C)c2)c1C(=O)OC`?
HepG2 viability: -34%; TGFb inhibitor: inconclusive; ATXN viability: inactive; ATXN2 expr inh: -6%

How did O=[N+]([O-])c1cccnc1S(=O)(=O)c1ccccc1 do in these assays?
HepG2 viability: 3.5µM*; Six1-Eya2 blk: 9; TGFb inhibitor: 11µM*; CtBP-E1A blk: 3; ATXN viability: inconclusive; ATXN2 expr inh: -31%

Results for CN1CCN(CCNC(=O)c2cnn(-c3cccc(Cl)c3)c2C2CCN(C(=O)OC(C)(C)C)CC2)CC1 ?
HepG2 viability: -36%; TGFb inhibitor: 2%

How did COc1cccc(Oc2nnnn2-c2ccccc2)c1 do in these assays?
HepG2 viability: -14%; Six1-Eya2 blk: 14; TGFb inhibitor: -3%; CtBP-E1A blk: 9

What do the screens show for `OC1(c2cccnc2)CCN(Cc2ccc3c(c2)CN(Cc2cccc(F)c2F)CCO3)CC1`?
ATXN viability: inactive

Results for COc1cccc(C(=O)C(C#N)=C(SC)SC)c1 ?
HepG2 viability: 10µM*; Six1-Eya2 blk: -4; TGFb inhibitor: inconclusive

How did Cc1nnc(N/N=C/c2ccc(-c3ccccc3F)o2)n1N do in these assays?
HepG2 viability: -96%; Six1-Eya2 blk: -20; TGFb inhibitor: inconclusive; CtBP-E1A blk: -27; ATXN viability: inactive; ATXN2 expr inh: -2%

What do the screens show for `CCOC(=O)[C@]12CCCC=C1N(Cc1ccco1)C(=O)[C@H](CC(=O)N1CCN(C(=O)c3ccco3)CC1)C2`?
Six1-Eya2 blk: 2; CtBP-E1A blk: -4; ATXN viability: inactive; ATXN2 expr inh: 20%

How did COc1ccc(S(=O)(=O)Nc2ccc3c(c2)n(C)c(=O)n3C)cc1OC do in these assays?
HepG2 viability: -30%; Six1-Eya2 blk: -19; TGFb inhibitor: -6%; CtBP-E1A blk: -10; ATXN viability: inactive; ATXN2 expr inh: 66%

How did COc1ccc(NC(=O)Cn2c(C)cc3ccccc3c2=O)c(OC)c1 do in these assays?
HepG2 viability: -20%; TGFb inhibitor: 13%; ATXN viability: inactive; ATXN2 expr inh: 11%
